# Screening data: PubChem BioAssay, National Center for Advancing Translational Sciences (NCATS)
# Most compounds without a hit are left out; they make up all but 10% or so of the library.
# BAZ2B inh = blocks human BAZ2B. Q9UIF8. AlphaScreen BAZ2B-H3K14Ac peptide displacement. Potency, µM (doses to about 114 µM), inactives show at the top dose activity change, negative = inhibition, actives largely listed as inhibitors. 4.4% of 360,000 active; further: potency means the concentration at half of the fitted maximal effect; on the % scale 0 is the no-effect control and ±100 the full control effect; nearly all actives have a fitted effect of over 60% in size
#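 AlphaScreen displacement of biotin-H3(5-23)K14Ac peptide (50 nM final) from BAZ2B (50 nM final) in PBS pH 7.4, 0.01% Tween-20; complex preformed 30 min RT, then compounds (top 110 uM) 30 min RT, beads 20 min dark.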
# G9a block = blocks human histone lysine methyltransferase G9a | Q96KQ7 | G9a H3K9 monomethylation, AlphaScreen, 2 h | Potency, µM (doses to about 102 µM), without a hit: top-dose activity, negative = inhibition, actives largely listed as inhibitors | 8.8% of 350,000 active | AID 504332; further: potency means the concentration at half of the fitted maximal effect; on the % scale 0 is the no-effect control and ±100 the full control effect; nearly all actives have a fitted effect of over 75% in size
#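 Methyltransferase reactions run at room temperature for 2 h (20 nM enzyme, 500 nM biotin-H3K9 peptide, 20 uM SAM) after a 15 min compound preincubation; product detected by AlphaScreen beads and anti-H3K9me1 antibody.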
# JMJD2A Tudor = JMJD2A Tudor domain (human) inhibition; O75164; AlphaScreen JMJD2A-Tudor / H3K4me3 peptide binding; Potency, µM (top dose mostly 114 µM), without a hit: at the top dose activity change, negative = inhibition, hits mostly inhibitors; 4.4% of 390,000 active; AID 504339; further: potency means the concentration at half of the fitted maximal effect; on the % scale 0 is the no-effect control and ±100 the full control effect; nearly all actives have a fitted effect of over 50% in size
# HP1b chromo inh = inhibitors of HP1-beta chromodomain binding to methylated histone tails; 0.56% of 390,000 active; AID 540317; P83916; AlphaScreen HP1-beta / biotin-H3K9me3 peptide binding; Potency, µM (highest dose often 114 µM), inactives show top-dose activity change, negative = inhibition, hits mostly inhibitors; further: potency means the concentration at half of the fitted maximal effect; nearly all actives have a fitted effect of over 70% in size
#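 Compound inhibition of the preformed complex between 50 nM HP1-beta and 50 nM biotinylated H3K9me3 peptide was read by AlphaScreen. Buffer was PBS pH 7.4 with 0.01% Tween-20. Incubations ran 30 min at room temperature, with 10 ug/mL donor/acceptor beads.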
# Six1-Eya2 blk = inhibitors of human Six1/Eya2 interaction; Q15475+O00167; AlphaScreen GST-Six1/His-Eya2 binding, biochemical; active compounds read low; activity change, % (no concentration beside the values); 0.56% of 360,000 active; AID 651725; in the data active means activity change below about -65%; inconclusive means mostly about -30% to -63%; further: on the % scale 0 is the no-effect control and ±100 the full control effect
# Target sequence (O00167 whole entry, looked up): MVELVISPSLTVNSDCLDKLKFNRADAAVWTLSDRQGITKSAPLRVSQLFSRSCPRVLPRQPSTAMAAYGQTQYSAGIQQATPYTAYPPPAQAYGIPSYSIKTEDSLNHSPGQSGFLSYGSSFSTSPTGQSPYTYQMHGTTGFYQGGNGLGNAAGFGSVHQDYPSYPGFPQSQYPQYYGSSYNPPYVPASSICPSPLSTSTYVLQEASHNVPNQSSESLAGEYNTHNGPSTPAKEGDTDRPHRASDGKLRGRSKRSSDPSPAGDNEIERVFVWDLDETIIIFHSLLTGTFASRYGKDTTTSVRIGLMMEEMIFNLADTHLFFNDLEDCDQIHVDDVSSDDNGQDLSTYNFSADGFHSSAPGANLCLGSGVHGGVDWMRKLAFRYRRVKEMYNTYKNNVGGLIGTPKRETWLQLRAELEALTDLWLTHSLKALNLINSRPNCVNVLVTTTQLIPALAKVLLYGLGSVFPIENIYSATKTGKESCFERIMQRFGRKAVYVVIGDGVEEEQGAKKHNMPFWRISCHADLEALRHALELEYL
# Target sequence (Q15475 whole entry, looked up): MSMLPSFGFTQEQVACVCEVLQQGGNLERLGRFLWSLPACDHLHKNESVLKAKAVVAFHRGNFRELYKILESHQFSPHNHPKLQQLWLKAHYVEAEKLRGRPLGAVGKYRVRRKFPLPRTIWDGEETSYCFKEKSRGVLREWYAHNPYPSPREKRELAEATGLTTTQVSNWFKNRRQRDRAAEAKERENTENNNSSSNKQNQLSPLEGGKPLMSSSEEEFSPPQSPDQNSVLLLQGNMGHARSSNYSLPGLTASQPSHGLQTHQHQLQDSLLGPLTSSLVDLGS
#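 AlphaScreen with GST-Six1 and His-Eya2 (5X mix: 250 nM and 500 nM), glutathione donor and nickel acceptor beads; buffer 50 mM Tris pH 8.0, 300 mM NaCl, 1 mM TCEP; 1 h at 37 C in the dark.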
# CtBP-E1A inh = blocks the CtBP interaction with E1A; AID 651724; activity change, % (no concentration beside the values); 0.49% of 340,000 active; AlphaScreen GST-E1A/His-CtBP binding, 1536-well; active compounds read low; in the data active means activity change below about -65%; inconclusive means mostly about -30% to -63%; further: on the % scale 0 is the no-effect control and ±100 the full control effect
#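 GST-E1A and His-tagged CtBP (125 nM each as 5X stock) were preincubated with pin-transferred compound for 2 h at 37 °C in the dark, then glutathione donor and nickel acceptor beads were added for 1 h before AlphaScreen reading.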
# The depositor's hits bear a star; ? = inconclusive; / = no result shown; [ ] = another dose, or the depositor's remark. Unless noted, the call rests on the fitted dose curve; in most records, active means well fitted inhibition curve with a large enough effect; inconclusive means small, poorly fitted or top-dose-only effect; inactive means no such curve, though single readings can be large or run the other way.
SMILES,BAZ2B inh,G9a block,JMJD2A Tudor,HP1b chromo inh,Six1-Eya2 blk,CtBP-E1A inh
Nn1c(SCc2cccc3ccccc23)nnc1-c1ccco1,-4%,15%[2.33 µM],-30%,4%,4,4
CCOC(=O)c1cccc(NC(=S)NC(=O)c2cccnc2)c1,-19%,50µM*,-8%,31%,4,5
Fc1ccc(NC(=S)N2CCCc3ccccc32)cc1,?,40µM*,-26%,-17%,-22,-7
COc1cc(C2C(C#N)=C(SC)NC3=C2C(=O)CCC3)ccc1O (stereo not given),-5%,?,-8%,6%,5,0
Cc1ccc(NC(=O)Nc2nnc(N3CCCCC3)s2)c(C)c1,-25%,?,-10%,34%,/,/
O=C(/C=C\NCC(=O)c1ccccc1)c1ccc(F)cc1,-37%,11µM*,-20%,33%,-2,0
CCCOc1ccc(N2C(=O)CC(N3CCC(C(=O)OCC)CC3)C2=O)cc1 (stereo not given),-1%,50µM*,-21%,29%,3,7
CC1CC(C)CN(C(=O)c2cccc3c2-c2ccccc2C3=O)C1 (stereo not given),-22%,?,-19%,22%,-1,/
O=C(Cn1cc(S(=O)(=O)Cc2cccc(Cl)c2)c2ccccc21)NCc1ccccc1Cl,-2%,3%[59 µM],-15%,13%,/,/
CCOC(=O)C1=C(O)/C(=C/c2ccc(-c3ccccc3C(=O)O)o2)SC1=Nc1ccc(C)cc1,-36%,12%,50µM*,-15%,-13,-14
S=C(Nc1cccnc1)N1CCc2ccccc21,-3%,-7%[12.7 µM],-13%,26%,3,-13
C=C(C)CC(Nc1ccc(OC)cc1)c1ccco1 (stereo not given),50µM*,?,3%,38%,0,7
COc1cccc(NC(=O)CN(C)CC(=O)Nc2ccc(Cl)cc2[N+](=O)[O-])c1,50µM*,40µM*,?,?,-11,1
CCCNC(=O)C/C(C)=N/NC(=O)C(=O)Nc1ccccn1,-5%,50µM*,-4%,73%,-1,0
CCOC(=O)c1c(C)oc2c1cc(NS(=O)(=O)c1ccc(C(=O)O)cc1)c1ccccc12,-29%,35µM*,-21%,-22%,-21,-15
CSc1ccc(CN(C)CCc2ccccn2)cc1,32µM*,/,25µM*,?,13,/
Cc1ccc(C(=O)NCC(=O)OCC(=O)c2ccc3ccccc3c2)cc1,/,/,-5%[57.1 µM],11%[57 µM],/,/
Cc1nc2sc3c(c2c(=O)o1)CCCC3,-31%,45µM*,-24%,15%,-6,-2
Cc1ccc(C(=O)Nc2sc3c(c2C(=O)O)CCC(C)C3)o1 (stereo not given),/,/,-19%,14%,-5,/
CCN(Cc1nc2cc(Cl)ccc2c(=O)[nH]1)C(=O)CN1C(=O)NC2(CCCCC2C)C1=O (stereo not given),-4%,50µM*,-18%,-1%,6,-5
CC(CCN1CCN(c2ccccc2)CC1)c1ccccc1 (stereo not given),?,?,-30%,5%,-19,-30
O=C(Nc1ccc2[nH]c(=S)sc2c1)c1ccccc1,-37%,5.6µM*,-32%,-5%,-2,-8
COc1ccc(OC)c(C2(O)CSC(=Nc3cccnc3)N2Cc2ccco2)c1 (stereo not given),63µM*,-39%,-20%[57.1 µM],27%,-14,0
CC(=O)NCCNc1cc(-c2ccccc2C)ncn1,/,3%[0.501 µM],/,/,/,/
O=C(COc1ccc(S(=O)(=O)N2CCOCC2)cc1)NC1CCCCC1,14%,3%[12.7 µM],-9%,24%,3,1
O=Cc1ccc(OC(=O)C2CC(=O)N(c3ccc(F)cc3)C2)cc1 (stereo not given),4%,50µM*,-7%,39%,0,3
Nc1ccn([C@@H]2O[C@H](CNC(=O)[C@H]3CCC(=O)N3)[C@@H](O)[C@H]2O)c(=O)n1,/,/,/,/,9,2
COc1ccc(/C=N/NC(=O)Cn2nnc3ccccc32)cc1OC,-25%,28%[59 µM],-14%,15%,-25,1
